Our source for the growth inhibition values is PubChem BioAssay (NCI).

The structures appear in SMILES notation. The panel holds about 79,000 compounds, 15% with a hit somewhere; the sample as a whole holds those more often. Values without a mark were called inactive. Active and inactive are the calls of the source. No stated cut-off is given here; in the data, active means growth inhibition above about 70%; inactive means the rest.

Test [1] in a line: NCI Yeast Anticancer Drug Screen. Data for the rad50 strain (AID 155).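 Further: 0% = growth of vehicle-only cultures of the same strain.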 The settings on record: S. cerevisiae rad50 strain growth inhibition; at 50.0 µM; hits give high values. In outline: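 Cells are treated with compound, grown, and their growth is then scored against vehicle-only cultures of the same repair-deficient yeast strain.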
A short description of test [2]: NCI Yeast Anticancer Drug Screen. Data for the mec2-1 strain (AID 157). The settings on record: S. cerevisiae mec2-1 strain, at 50.0 µM, hits give high values. In outline:
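Each compound was tested on mec2-1 yeast, a strain altered in DNA damage repair or cell cycle control. Growth inhibition is reported relative to vehicle.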

The nature of test [3]: NCI Yeast Anticancer Drug Screen. Data for the sgs1 mgt1 strain (AID 161).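 Further: 0% = growth of cultures given vehicle only.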 The note with it: S. cerevisiae sgs1 mgt1 strain, at 50.0 µM, hits give high values. In outline: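 Inhibition of yeast growth, normalised to vehicle-treated controls, is reported for a strain bearing genetic alterations in DNA damage repair.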
Test [4] can be described thus: NCI Yeast Anticancer Drug Screen. Data for the cln2 rad14 strain (AID 165).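 Further: 0% = growth equal to vehicle treated cultures.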 The settings on record: S. cerevisiae cln2 rad14 strain, at 50.0 µM, hits give high values. In outline: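 Test compounds were added to cln2 rad14 yeast cultures; inhibition of growth was then determined by comparison with vehicle treatment.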
Test [5] can be described thus: NCI Yeast Anticancer Drug Screen. Data for the bub3 strain (AID 167). The settings on record: S. cerevisiae bub3 mutant strain, at 50.0 µM, hits give high values. In outline:
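Part of a panel of yeast mutants defective in DNA damage repair or cell cycle regulation. Each strain is grown with compound, and inhibition is calculated relative to solvent-treated cultures.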

Test [6] can be described thus: NCI Yeast Anticancer Drug Screen. Data for the mlh1 rad18 strain (AID 175). The settings on record: S. cerevisiae mlh1 rad18 strain growth inhibition; at 50.0 µM; hits give high values. In outline:
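Inhibition values reflect reduced growth of mutant yeast versus vehicle-treated controls following compound exposure; the mutations affect DNA damage repair.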

Consider `CCOC(=O)CCC(C)=O`, for which the growth inhibition in test [1] was 22.8%; in test [2], 11.2%; in test [3], 14.9%; in test [4], 20.5%; in test [5] it was 14.7%; in test [6] it was 11%.

Take `CC(=O)N(c1ccccc1)c1ccccc1`: the growth inhibition in test [1] is 12.8%; in test [2] it was 13.2%; in test [3], 2.6%; in test [4], 6.05%; in test [5], -0.2%; in test [6], 4.1%.

Consider `CC1OCC2CC3(O1)OC3C(COCC1OC3COC(C)OC4(C3)OC14)O2` (stereo not given), for which the growth inhibition in test [1] was -7.05%; in test [2] it was -25.3%; in test [3] it was -3.45%; in test [4], -44.5%; in test [5], -3.15%; in test [6], -14.9%.

For the compound `O=C1CCCC(C(Sc2ccccc2)(Sc2ccccc2)Sc2ccccc2)C1` (stereo not given), the growth inhibition is 62.2% in test [1]; 5.1% in test [2]; 65.2% in test [3]; 37.6% in test [4]; 21.9% in test [5]; 81.3% (active) in test [6].

Turning to `C=CCN(CC=C)CCNc1cc(C)nc(/N=C(\N)Nc2ccc(Cl)c(Cl)c2)n1`, the growth inhibition was 94.7% (active) in test [1]; 94.2% (active) in test [2]; 96.8% (active) in test [3]; 87% (active) in test [4]; 94.7% (active) in test [5]; 97.9% (active) in test [6].

`Cc1ccc([N+](=O)[O-])c2c(NCCC[N+](C)(C)[O-])ccnc12`: the growth inhibition in test [1] was 35.9%; in test [2], -18.1%; in test [3], 20.6%; in test [4], 14.2%; in test [5], -24.7%; in test [6] it was 4.4%.

In the case of `CCCCC(CC)(SC(CC)C(N)=O)C(N)=O` (stereo not given), the growth inhibition was -2.2% in test [1]; -0.55% in test [2]; 16.9% in test [3]; 20.1% in test [4]; 5.75% in test [5]; -5% in test [6].

On to `NC(=O)CC(N)C(=O)NC(Cc1ccccc1)C(=O)NC(Cc1ccccc1)NC(=O)C(Cc1c[nH]c2ccccc12)C(=O)O` (stereo not given), for which the growth inhibition in test [1] is -18.6%; in test [2] it was 8.05%; in test [3], -11.1%; in test [4], -13.2%; in test [5] it was 1.85%; in test [6] it was 1.95%.

As for `O=C([CH-]C(=O)C(F)(F)F)c1ccccc1.O=C([CH-]C(=O)C(F)(F)F)c1ccccc1.O=C([CH-]C(=O)C(F)(F)F)c1ccccc1.[Ru+3]`, the growth inhibition in test [1] was -11.2%; in test [2], -13.8%; in test [3], -11.5%; in test [4], -22.7%; in test [5], 9.8%; in test [6], 4.75%.

As for `C=C(Cl)C(=C)CCC(Cl)C(C)C` (stereo not given), the growth inhibition in test [1] is -6.15%; in test [2], -9.4%; in test [3], 1.6%; in test [4], 20.6%; in test [5] it was 0.25%; in test [6] it was 0.55%.

As to `CS(=O)(=O)CC(=O)c1ccc(Br)cc1`, the growth inhibition in test [1] is -3.1%; in test [2], -4.05%; in test [3], 14.1%; in test [4], -12.8%; in test [5], -5.45%; in test [6], 10.3%.

Take `CCCCNS(=O)(=O)c1n[nH]c(=O)[nH]c1=O`: the growth inhibition in test [1] was -27.1%; in test [2], -10.1%; in test [3] it was -37.9%; in test [4], -12.4%; in test [5] it was -38%; in test [6], -19.2%.

As for `CC(C)(C)c1ccc(O)c(C(c2cc(C(C)(C)C)ccc2O)c2cc(C(C)(C)C)ccc2O)c1`, the growth inhibition in test [1] was 97.2% (active); in test [2], 98.7% (active); in test [3] it was 98% (active); in test [4] it was 97.6% (active); in test [5], 96.5% (active); in test [6], 96.8% (active).

Consider `Cc1cc(Br)c(NC(=S)SCc2ccc(Cl)cc2)cc1C`, for which the growth inhibition was 88.2% (active) in test [1]; 80% (active) in test [2]; 82.6% (active) in test [3]; 63.5% in test [4]; 80% (active) in test [5]; 95.8% (active) in test [6].

For `Cc1cc(C)cc(O)c1`, the growth inhibition in test [1] is -9.4%; in test [2] it was -12.8%; in test [3] it was -42%; in test [4], -13.2%; in test [5] it was -14.8%; in test [6], -1.7%.

For the compound `CC1=CCC(=O)O1`, the growth inhibition is 2.15% in test [1]; 8.2% in test [2]; -1.7% in test [3]; 12.2% in test [4]; -7.75% in test [5]; 15.3% in test [6].

As for `CCN(CC)CC(=N)N(CC)c1ccccc1`, the growth inhibition in test [1] is 26.5%; in test [2] it was 6.95%; in test [3], 4.7%; in test [4], 11.9%; in test [5], 23.8%; in test [6], 28.5%.

As to `N#CCCN(c1ccc(C=Nc2cccc([N+](=O)[O-])c2)cc1)S(=O)(=O)c1ccccc1`, the growth inhibition was 0.75% in test [1]; 5.65% in test [2]; 14.7% in test [3]; 8.1% in test [4]; -1% in test [5]; 14.4% in test [6].

Regarding `O=C(O)c1ccc(SSc2ccc(C(=O)O)cn2)nc1`, the growth inhibition in test [1] is 9.9%; in test [2], 19.1%; in test [3], -13.3%; in test [4], -8.5%; in test [5] it was 6.7%; in test [6], 14.9%.

Consider `C/C(CC(=O)Nc1ccc(Cl)cc1)=N\NC(=O)C[n+]1ccccc1`, for which the growth inhibition in test [1] is 1.35%; in test [2], -17.6%; in test [3] it was 11.2%; in test [4] it was 16.6%; in test [5], -12.5%; in test [6], -8.6%.
